The supplement of paper PMC10849652
Targets with a hit are over-represented here; the source holds about 7,900 in all. About 0.6% of all pairs of compound and target were hits. Values without a mark were called inactive.

Key:
Assay in all cases: log2 fold change, soluble protein after heating vs DMSO (PISA); higher = thermal stabilisation; K562 cells, 10 uM, 30 min; active = over 0.2 and 3.5 SD of the protein, either way, in both replicates (recomputed)
[1] = compound: CS(=O)(=O)c1ccc(-c2cnc(N)c(C(=O)Nc3ccccc3)n2)cc1
Method in brief: (§1)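 Quantification of soluble protein used TMTpro 16plex LC-MS/MS, with channel sums equalised. Samples were the supernatant after 21,000xg for 90 min of pooled aliquots from K562 cells (2×10^6 cells/mL) treated with 10 μM compound for 30 min, heated for 3 min over 48°C-58°C, and extracted in PBS with 0.5% NP-40 at 4°C. Values, from duplicates, describe thermal stability against control samples on a log2 fold-change scale.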

crizotinib = compound: C[C@@H](Oc1cc(-c2cnn(C3CCNCC3)c2)cnc1N)c1c(Cl)ccc(F)c1Cl [crizotinib]
Method in brief: as §1

[2] = compound: C[C@@H]1COCCN1C2=NC(=NC(=C2)C3(CC3)S(=O)(=O)C)C4=C5C=CNC5=CC=C4
Method in brief: as §1

[3] = compound: C[C@H](C1=CC=C(C=C1)C(=O)NC2=C3C=CNC3=NC=C2)N
Method in brief: as §1

duvelisib = compound: C[C@H](Nc1ncnc2nc[nH]c12)c1cc2cccc(Cl)c2c(=O)n1-c1ccccc1 [duvelisib]
Method in brief: as §1

gandotinib = compound: Cc1cc(Nc2cc(CN3CCOCC3)c3nc(C)c(Cc4ccc(Cl)cc4F)n3n2)n[nH]1 [gandotinib]
Method in brief: as §1

tozasertib = compound: Cc1cc(Nc2cc(N3CCN(C)CC3)nc(Sc3ccc(NC(=O)C4CC4)cc3)n2)n[nH]1 [tozasertib]
Method in brief: as §1

[4] = compound: Cc1cc(SCc2sc(-c3ccc(C(F)(F)F)cc3)nc2C)ccc1OCC(=O)O
Method in brief: as §1

doramapimod = compound: Cc1ccc(-n2nc(C(C)(C)C)cc2NC(=O)Nc2ccc(OCCN3CCOCC3)c3ccccc23)cc1 [doramapimod]
Method in brief: as §1

ispinesib = compound: Cc1ccc(C(=O)N(CCCN)[C@@H](c2nc3cc(Cl)ccc3c(=O)n2Cc2ccccc2)C(C)C)cc1 [ispinesib]
Method in brief: as §1

Chain of UniProt P49321 (P49321 whole entry, looked up): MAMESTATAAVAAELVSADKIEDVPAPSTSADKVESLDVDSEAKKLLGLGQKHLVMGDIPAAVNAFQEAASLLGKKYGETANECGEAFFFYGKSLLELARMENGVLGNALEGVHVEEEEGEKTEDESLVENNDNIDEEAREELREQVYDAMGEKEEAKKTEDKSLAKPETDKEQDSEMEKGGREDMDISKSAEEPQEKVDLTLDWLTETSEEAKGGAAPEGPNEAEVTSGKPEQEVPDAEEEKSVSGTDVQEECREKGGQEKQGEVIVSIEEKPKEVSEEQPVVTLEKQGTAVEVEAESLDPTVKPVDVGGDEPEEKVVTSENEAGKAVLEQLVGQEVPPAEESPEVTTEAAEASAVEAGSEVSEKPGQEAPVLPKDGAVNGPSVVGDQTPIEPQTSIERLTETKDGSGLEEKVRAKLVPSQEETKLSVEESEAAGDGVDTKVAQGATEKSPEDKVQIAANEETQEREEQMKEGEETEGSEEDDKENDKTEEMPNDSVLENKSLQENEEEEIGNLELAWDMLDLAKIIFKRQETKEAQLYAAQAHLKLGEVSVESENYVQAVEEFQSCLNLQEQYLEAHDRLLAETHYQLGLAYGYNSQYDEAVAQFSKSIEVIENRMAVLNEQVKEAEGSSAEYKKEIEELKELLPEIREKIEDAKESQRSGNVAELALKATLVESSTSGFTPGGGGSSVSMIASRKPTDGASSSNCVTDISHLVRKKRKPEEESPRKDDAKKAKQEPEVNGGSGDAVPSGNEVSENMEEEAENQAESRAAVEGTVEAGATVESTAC
Chain of UniProt P46087 (P46087 whole entry, looked up): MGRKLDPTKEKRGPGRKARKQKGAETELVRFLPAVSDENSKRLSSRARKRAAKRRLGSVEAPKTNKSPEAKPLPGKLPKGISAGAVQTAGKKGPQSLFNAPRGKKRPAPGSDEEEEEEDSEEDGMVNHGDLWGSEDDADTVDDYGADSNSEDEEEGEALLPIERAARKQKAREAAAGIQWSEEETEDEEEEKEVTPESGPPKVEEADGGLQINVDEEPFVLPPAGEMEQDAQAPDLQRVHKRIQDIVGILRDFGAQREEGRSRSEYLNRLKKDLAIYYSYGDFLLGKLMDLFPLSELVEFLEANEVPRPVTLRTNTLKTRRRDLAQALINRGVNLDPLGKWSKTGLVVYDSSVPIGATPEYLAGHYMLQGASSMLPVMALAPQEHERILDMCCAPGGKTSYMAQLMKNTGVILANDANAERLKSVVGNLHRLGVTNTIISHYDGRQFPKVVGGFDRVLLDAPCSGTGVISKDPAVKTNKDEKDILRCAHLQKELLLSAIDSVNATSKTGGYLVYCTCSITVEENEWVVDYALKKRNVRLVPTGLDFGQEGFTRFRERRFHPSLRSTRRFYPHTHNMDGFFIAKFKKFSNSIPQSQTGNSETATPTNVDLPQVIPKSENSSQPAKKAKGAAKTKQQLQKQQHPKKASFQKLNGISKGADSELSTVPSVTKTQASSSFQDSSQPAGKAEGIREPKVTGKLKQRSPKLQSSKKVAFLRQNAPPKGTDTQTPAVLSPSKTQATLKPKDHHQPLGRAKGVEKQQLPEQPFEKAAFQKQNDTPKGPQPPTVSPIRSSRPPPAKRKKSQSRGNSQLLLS
Chain of UniProt P46934 (P46934 whole entry, looked up): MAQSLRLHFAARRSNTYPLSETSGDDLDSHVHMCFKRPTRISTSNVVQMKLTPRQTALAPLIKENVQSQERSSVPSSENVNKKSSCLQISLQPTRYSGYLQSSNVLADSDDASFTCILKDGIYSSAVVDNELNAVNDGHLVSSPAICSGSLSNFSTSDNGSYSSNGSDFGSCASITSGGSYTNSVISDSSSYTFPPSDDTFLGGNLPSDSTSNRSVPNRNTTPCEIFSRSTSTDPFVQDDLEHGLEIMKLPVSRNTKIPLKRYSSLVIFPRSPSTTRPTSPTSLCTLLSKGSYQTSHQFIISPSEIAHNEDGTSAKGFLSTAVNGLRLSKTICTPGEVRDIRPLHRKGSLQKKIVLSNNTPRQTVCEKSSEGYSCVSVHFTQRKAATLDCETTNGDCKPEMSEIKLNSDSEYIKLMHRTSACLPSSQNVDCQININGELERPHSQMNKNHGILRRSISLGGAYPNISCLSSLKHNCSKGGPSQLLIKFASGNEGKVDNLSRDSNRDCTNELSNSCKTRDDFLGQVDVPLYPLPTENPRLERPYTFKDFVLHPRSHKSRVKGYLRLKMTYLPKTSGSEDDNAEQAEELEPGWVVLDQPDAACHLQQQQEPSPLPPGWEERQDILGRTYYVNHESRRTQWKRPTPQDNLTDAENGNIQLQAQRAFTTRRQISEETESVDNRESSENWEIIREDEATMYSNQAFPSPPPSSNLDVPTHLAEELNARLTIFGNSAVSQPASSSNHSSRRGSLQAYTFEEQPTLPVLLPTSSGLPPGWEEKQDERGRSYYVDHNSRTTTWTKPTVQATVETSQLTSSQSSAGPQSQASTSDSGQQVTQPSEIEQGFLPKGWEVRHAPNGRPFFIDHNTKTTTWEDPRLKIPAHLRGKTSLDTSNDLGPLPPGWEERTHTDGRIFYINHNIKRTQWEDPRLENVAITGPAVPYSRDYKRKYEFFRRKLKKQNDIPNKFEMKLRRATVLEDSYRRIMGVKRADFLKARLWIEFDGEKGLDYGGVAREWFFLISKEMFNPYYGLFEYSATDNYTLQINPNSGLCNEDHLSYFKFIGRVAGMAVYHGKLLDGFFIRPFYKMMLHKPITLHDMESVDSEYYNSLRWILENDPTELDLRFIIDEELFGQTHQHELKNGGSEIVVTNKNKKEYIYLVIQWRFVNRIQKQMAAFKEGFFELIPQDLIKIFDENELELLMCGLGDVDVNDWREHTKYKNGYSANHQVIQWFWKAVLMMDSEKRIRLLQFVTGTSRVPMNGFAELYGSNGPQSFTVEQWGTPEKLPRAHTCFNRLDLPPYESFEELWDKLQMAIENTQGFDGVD
Chain of UniProt Q8NCE2 (Q8NCE2 whole entry, looked up): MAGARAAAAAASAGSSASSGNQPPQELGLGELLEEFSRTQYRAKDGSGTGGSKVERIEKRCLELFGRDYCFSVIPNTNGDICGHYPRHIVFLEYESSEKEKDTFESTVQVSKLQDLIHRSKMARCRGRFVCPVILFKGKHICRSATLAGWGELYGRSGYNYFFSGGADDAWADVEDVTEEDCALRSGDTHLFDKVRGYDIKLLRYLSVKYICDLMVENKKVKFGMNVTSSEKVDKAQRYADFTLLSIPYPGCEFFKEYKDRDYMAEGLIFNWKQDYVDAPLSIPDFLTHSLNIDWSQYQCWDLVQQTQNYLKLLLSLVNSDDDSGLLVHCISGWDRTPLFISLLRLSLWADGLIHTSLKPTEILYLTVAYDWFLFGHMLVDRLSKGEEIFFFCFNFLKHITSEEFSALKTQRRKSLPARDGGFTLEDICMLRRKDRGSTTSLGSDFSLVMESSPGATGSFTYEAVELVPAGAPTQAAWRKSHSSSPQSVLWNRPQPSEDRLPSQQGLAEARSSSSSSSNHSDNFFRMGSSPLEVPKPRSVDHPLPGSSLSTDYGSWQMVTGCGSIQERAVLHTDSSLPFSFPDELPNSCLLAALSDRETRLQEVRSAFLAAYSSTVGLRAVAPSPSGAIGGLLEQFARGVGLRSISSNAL
Chain of UniProt Q96MF7 (Q96MF7 whole entry, looked up): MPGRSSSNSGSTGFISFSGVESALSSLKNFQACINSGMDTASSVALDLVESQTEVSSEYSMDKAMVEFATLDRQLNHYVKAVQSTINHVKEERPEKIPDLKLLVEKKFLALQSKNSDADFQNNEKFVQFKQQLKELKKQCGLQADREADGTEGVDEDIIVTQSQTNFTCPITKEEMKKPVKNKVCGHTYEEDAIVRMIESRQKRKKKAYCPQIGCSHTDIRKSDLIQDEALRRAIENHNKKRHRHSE
Chain of UniProt P00846 (P00846 whole entry, looked up): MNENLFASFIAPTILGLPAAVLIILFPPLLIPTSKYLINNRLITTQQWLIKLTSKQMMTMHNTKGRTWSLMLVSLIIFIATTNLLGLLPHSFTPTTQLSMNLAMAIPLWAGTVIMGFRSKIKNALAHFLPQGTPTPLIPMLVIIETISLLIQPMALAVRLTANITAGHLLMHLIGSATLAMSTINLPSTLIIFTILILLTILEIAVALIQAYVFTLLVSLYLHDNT
Chain of UniProt Q9HBL8 (Q9HBL8 whole entry, looked up): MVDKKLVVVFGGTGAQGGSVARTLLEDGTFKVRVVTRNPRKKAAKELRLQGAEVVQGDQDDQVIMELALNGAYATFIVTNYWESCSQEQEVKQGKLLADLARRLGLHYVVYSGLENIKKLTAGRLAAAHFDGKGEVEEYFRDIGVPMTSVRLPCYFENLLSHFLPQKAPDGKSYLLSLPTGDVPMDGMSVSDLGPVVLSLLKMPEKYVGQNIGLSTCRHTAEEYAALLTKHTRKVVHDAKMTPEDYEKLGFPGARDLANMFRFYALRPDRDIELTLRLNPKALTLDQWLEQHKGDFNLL
Chain of UniProt P51948 (P51948 whole entry, looked up): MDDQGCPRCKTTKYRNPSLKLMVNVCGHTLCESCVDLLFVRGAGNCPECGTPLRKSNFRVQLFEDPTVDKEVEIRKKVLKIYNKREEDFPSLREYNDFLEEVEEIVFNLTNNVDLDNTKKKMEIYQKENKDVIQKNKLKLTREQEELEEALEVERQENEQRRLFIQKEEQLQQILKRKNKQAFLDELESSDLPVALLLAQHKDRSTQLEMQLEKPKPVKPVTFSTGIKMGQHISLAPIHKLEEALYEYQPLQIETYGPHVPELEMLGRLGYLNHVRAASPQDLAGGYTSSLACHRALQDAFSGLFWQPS
Chain of UniProt Q9Y5B8 (Q9Y5B8 whole entry, looked up): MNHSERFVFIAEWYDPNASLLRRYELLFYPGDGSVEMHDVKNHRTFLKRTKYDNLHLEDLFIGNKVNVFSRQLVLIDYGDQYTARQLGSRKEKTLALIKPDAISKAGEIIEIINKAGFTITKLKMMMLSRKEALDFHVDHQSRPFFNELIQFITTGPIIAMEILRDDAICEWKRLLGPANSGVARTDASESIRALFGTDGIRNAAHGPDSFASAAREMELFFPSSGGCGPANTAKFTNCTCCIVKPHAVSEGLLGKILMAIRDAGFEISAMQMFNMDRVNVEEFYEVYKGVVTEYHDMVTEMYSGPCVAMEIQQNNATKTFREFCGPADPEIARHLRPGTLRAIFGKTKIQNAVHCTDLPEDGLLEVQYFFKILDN

Target | log2 fold change [1] | log2 fold change (crizotinib) | log2 fold change [2] | log2 fold change [3] | log2 fold change (duvelisib) | log2 fold change (gandotinib) | log2 fold change (tozasertib) | log2 fold change [4] | log2 fold change (doramapimod) | log2 fold change (ispinesib)
MRPL47 (UniProt Q9HD33) | 0.039 | 0.019 | -0.087 | 0.261 | -0.076 | 0.625 (active) | 0.033 | 0.095 | 0.11 | -0.237
MTMR14 (UniProt Q8NCE2) | 0.033 | 0.069 | -0.054 | 0.014 | 0.048 | 0.144 | 0.046 | 0.079 | -0.03 | 0.061
PAFAH1B2 (UniProt P68402) | 0.016 | -0.017 | -0.13 | -0.054 | 0.086 | 0.16 | -0.072 | -0.066 | 0.022 | -0.002
NA, A0A0B4J2A0 | -0.087 | -0.18 | 0.093 | 0.06 | 0.071 | -0.087 | -0.061 | 0.061 | -0.049 | -0.121
NIBAN1 (UniProt Q9BZQ8) | 0.02 | -0.296 | 0.014 | 0.097 | 0.017 | -0.143 | -0.003 | 0.116 | 0.001 | -0.148
MON1B (UniProt Q7L1V2) | 0.006 | -0.342 (active) | 0.069 | -0.001 | -0.02 | -0.106 | -0.018 | 0.005 | 0.022 | -0.102
NUP160 (UniProt Q12769) | 0.017 | -0.014 | 0.034 | -0.027 | 0.024 | -0.06 | 0.078 | 0.007 | 0.019 | 0.044
OTUD4 (UniProt Q01804) | 0.018 | -0.001 | -0.094 | 0.106 | -0.073 | 0.059 | 0.034 | -0.001 | 0.052 | -0.034
NDUFS8 (UniProt O00217) | 0.021 | -0.182 | 0.143 | -0.027 | 0.055 | -0.168 | -0.011 | 0.021 | -0.043 | -0.158
NEDD4 isoform 4 (UniProt P46934) | -0.05 | -0.081 | 0.095 | -0.039 | -0.006 | -0.061 | 0.093 | -0.009 | -0.042 | -0.022
NMRAL1 (UniProt Q9HBL8) | 0.228 | 0.469 | 0.054 | 0.04 | 0.046 | -0.169 | -0.056 | -0.009 | 0.001 | -0.103
MRPS15 (UniProt P82914) | 0.09 | -0.092 | 0.022 | 0.072 | -0.011 | -0.053 | -0.046 | 0.067 | 0.042 | -0.318 (active)
MSH2 (UniProt P43246) | 0.057 | 0.04 | 0.056 | -0.038 | 0.08 | -0.02 | 0.072 | 0.117 | -0.067 | 0.09
MSH6 (UniProt P52701) | 0.075 | -0.427 | 0.152 | -0.018 | 0.009 | -0.196 | 0.099 | 0.185 | -0.053 | -0.087
NOL11 (UniProt Q9H8H0) | -0.036 | 0.084 | -0.017 | -0.041 | 0.073 | -0.061 | -0.01 | -0.015 | -0.005 | 0.097
MRPL46 (UniProt Q9H2W6) | 0.042 | 0.039 | -0.019 | 0.186 | -0.024 | 0.026 | -0.031 | 0.054 | 0.06 | -0.157
NR2C2 isoform 2 (UniProt P49116) | 0.016 | 0.063 | 0.054 | -0.076 | 0.066 | -0.047 | 0.081 | 0.022 | 0.011 | 0.009
MT-ATP6 (UniProt P00846) | 0.041 | 0.355 | 0.225 | 0.135 | 0.153 | 0.143 | 0.045 | -0.081 | -0.038 | 0.076
MNAT1 (UniProt P51948) | 0.007 | 0.02 | -0.068 | -0.036 | 0.007 | 0.024 | 0.015 | 0.005 | -0.057 | 0.089
NDUFB7 (UniProt P17568) | 0.004 | 0.001 | 0.03 | -0.094 | 0.006 | -0.02 | -0.018 | -0.041 | 0.021 | 0.015
MRPS26 (UniProt Q9BYN8) | 0.097 | 0.005 | 0.009 | 0.291 | 0.002 | 0.158 | 0.146 | 0.065 | 0.059 | -0.421 (active)
OSTM1 (UniProt Q86WC4) | -0.014 | -0.244 | 0.028 | -0.021 | -0.017 | -0.225 | -0.003 | -0.033 | 0.041 | -0.308 (active)
NSMCE2 (UniProt Q96MF7) | 0.001 | 0.051 | -0.038 | -0.024 | -0.011 | -0.131 | 0.043 | -0.042 | 0.004 | 0.044
NME7 (UniProt Q9Y5B8) | -0.187 | -0.136 | -0.027 | 0.046 | -0.031 | -0.091 | 0.068 | 0.056 | 0.033 | -0.117
NOP2 isoform 4 (UniProt P46087) | 0 | -0.127 | -0.25 | 0.673 | -0.166 | 0.231 | 0.084 | -0.022 | 0.219 | 0.163
NASP (UniProt P49321) | 0.005 | 0.063 | 0.045 | -0.061 | 0.08 | -0.066 | 0.105 | 0.013 | -0.053 | 0.06
MTOR (UniProt P42345) | 0.003 | -0.23 | 0.08 | 0.06 | 0.025 | -0.138 | 0.044 | 0.024 | 0.001 | -0.184
